# Inconclusive results are not listed. A call without a number means that no potency is given here. A number with no mark means an inactive call. Calls of active or inactive are those of the source. Calls follow the shape of the dose curve; as a rule, active = well fitted curve in the direction sought with a large enough effect; inconclusive = small, poorly fitted or top-dose-only effect, or another doubt; inactive = no such curve, though single readings can be large; an effect the other way counts as inactive or inconclusive. Where a SMILES comes first, the peptide text is derived from it. Bridges are numbered along the chain shown (N, C = ends). [ ]: non-standard residue; d: D form. The star is where a group is joined. X2 = CC[C@H](C)CCCCC(=O)*; Dab = NCC[C@H](N)C(=O)O
# Legend:
# [1] = qHTS Assay for Identifying Gametocytocidal Compounds (AID 743244);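 also: actives lower the fluorescent signal which means gametocytes are killed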; conditions: P. falciparum 3D7 stage III-V gametocytes, alamarBlue, 72 h; max response: hits give low values
# Method in brief: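 3D7 gametocytes, stages III–V, 20,000/well; cpd 72 h, 37 °C/5% CO2; + alamarBlue 24 h; fluor. Ex 525/Em 598.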
# [2] = P-glycoprotein substrates identified in KB-8-5-11 adenocarcinoma cell line, qHTS therapeutic library screen (AID 1346987); conditions: KB-8-5-11 (P-gp overexpressing) viability, CellTiter-Glo, 72 h; series mostly up to 44.5 µM; also: nearly all actives have a fitted effect of over 65% in size
# Method in brief: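 KB-8-5-11, a colchicine-selected P-gp-overexpressing KB-3-1 subline, was grown without colchicine for the assay. Cells were seeded at 500 cells/well, dosed in concentration-response and incubated 72 h at 37 degree C, 5% CO2. Viability was read by CellTiter-Glo luminescence.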
SMILES,max response [1],Potency [2]
Nc1ncnc(Nc2ccc(Cl)cc2)n1,-12%,inactive
C[C@]12CC[C@@H]3c4ccc(OS(=O)(=O)O)cc4CC[C@H]3[C@@H]1CCC2=O,-15.6%,inactive
CC[C@H](C)CCCCC(=O)N[C@@H](CCN)C(=O)N[C@H](C(=O)N[C@@H](CCN)C(=O)N[C@H]1CCNC(=O)[C@H]([C@@H](C)O)NC(=O)[C@H](CCN)NC(=O)[C@H](CCN)NC(=O)[C@H](CC(C)C)NC(=O)[C@@H](CC(C)C)NC(=O)[C@H](CCN)NC1=O)[C@@H](C)O (X2-[Dab]T[Dab][Dab][Dab][dL]L[Dab][Dab]T; lactam 4-C),13.6%,inactive
CN[C@@H]1CCc2[nH]c3ccc(C(N)=O)cc3c2C1,-0.658%,inactive
CN=C(NC)NCc1ccccc1,13.1%,inactive
O=C1O[C@@H]2[C@@H](O)[C@H](O)O[C@@H]2[C@H]1O,3.86%,inactive
CN1CC(O)c2cc(N=NC(N)=O)c(O)cc21 (configuration not stated),-4.67%,inactive
CC(=O)OCC(=O)[C@@]1(O)[C@H](C)C[C@H]2[C@@H]3C[C@H](F)C4=CC(=O)C=C[C@]4(C)[C@H]3[C@@H](O)C[C@@]21C,-15.2%,inactive
CN(C(=O)CO)c1c(I)c(C(=O)NCC(O)CO)c(I)c(C(=O)NCC(O)CO)c1I (configuration not stated),-2.64%,inactive
CCC(=O)O,-11.8%,inactive
C/C(=C(\CCOC(=O)c1ccccc1)SS/C(CCOC(=O)c1ccccc1)=C(/C)N(C=O)Cc1cnc(C)nc1N)N(C=O)Cc1cnc(C)nc1N,9.71%,inactive
